High-throughput results (PubChem)
This is a sample that favours compounds with a hit; in the whole collection about 2% have one here.
B2AR ag = agonists of human beta-2 adrenergic receptor inducing internalization. P07550. Am2.2-beta2AR cells, FAP receptor internalization, flow cytometry. response, % (test concentration not listed). 340,000 compounds, 0.43% hits;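 active = response above a set limit, near 3 SD of response in nonfluorescent compounds, cut at about 42% in these data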
Granule exo inh = blocks lytic granule exocytosis | 360,000 compounds, 0.66% hits | inhibition, % at 10 µM | AID 651702 | TALL-104 LAMP-1 surface exposure, flow cytometry; cells stimulated with thapsigargin and PMA;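 active = inhibition above about 55%, limit read from the data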
TLR4 MyD88 comp = blocks binding of human TLR4 to MyD88; 200,000 compounds, 0.18% hits; inhibition, % at 8.4 µM; AID 861; O00206+Q99836; HeLa CL3-4 TLR4/MyD88 BLA complementation, FRET ratio; in the data active = inhibition above about 25%;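 note: 0% = vehicle and 100% = reference inhibitor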
Target sequence (O00206 whole entry, looked up): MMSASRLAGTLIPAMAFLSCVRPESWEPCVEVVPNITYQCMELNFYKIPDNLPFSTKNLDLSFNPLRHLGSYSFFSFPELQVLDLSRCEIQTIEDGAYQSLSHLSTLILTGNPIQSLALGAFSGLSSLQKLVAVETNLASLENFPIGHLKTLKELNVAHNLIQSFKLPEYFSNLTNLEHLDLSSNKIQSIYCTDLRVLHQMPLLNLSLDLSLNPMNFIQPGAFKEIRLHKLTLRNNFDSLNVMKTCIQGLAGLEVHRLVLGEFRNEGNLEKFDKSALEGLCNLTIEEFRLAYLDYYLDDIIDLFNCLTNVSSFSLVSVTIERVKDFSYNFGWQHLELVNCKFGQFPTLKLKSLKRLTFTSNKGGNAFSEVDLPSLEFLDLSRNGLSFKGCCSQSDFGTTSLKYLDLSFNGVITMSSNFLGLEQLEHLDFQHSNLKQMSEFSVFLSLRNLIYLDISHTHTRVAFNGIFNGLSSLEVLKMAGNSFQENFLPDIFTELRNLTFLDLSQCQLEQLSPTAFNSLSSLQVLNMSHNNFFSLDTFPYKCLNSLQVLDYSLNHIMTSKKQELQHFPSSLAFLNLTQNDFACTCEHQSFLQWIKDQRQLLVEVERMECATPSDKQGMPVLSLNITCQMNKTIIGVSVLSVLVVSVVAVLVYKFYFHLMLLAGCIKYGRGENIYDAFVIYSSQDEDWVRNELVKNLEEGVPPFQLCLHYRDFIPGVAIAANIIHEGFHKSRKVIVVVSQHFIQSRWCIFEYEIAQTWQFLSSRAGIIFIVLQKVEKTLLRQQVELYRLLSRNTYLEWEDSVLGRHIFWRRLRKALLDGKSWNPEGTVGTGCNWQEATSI
Target sequence (Q99836 whole entry, looked up): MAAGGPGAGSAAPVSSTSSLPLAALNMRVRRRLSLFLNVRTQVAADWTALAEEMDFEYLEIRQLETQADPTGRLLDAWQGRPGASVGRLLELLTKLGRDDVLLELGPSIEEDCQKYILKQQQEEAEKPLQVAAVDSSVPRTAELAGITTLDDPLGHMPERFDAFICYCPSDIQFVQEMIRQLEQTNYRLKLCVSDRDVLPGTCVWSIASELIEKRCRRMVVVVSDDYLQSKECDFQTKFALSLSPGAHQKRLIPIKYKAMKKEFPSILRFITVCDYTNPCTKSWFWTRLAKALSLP
ABHD5 PLIN5 PPI = inhibitors of human ABHD5-perilipin-5 interaction | Split G. princeps luciferase complementation, luminescence, 4 h | inhibition, % at 4 µM | 360,000 compounds, 0.78% hits;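 active = inhibition above the mean inhibition across every tested compound plus 3 SD, cut at about 22% in these data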;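 note: 0% = DMSO only wells and the 100% control is not disclosed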
TLR9-MyD88 inh = blocks human TLR9 binding to MyD88; CHO BLA complementation TLR9-MyD88, CCF4 FRET ratio; inhibition, % at 4.98 µM; 340,000 compounds, 0.21% hits;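 active = inhibition above the mean over all tested compounds plus 3 SD, cut at about 21% in these data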;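 note: 0% = DMSO only wells and 100% = clavulanate BLA inhibitor control wells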
NOD2 RIPK2 PPI = NOD2-RIPK2 protein interaction inhibition; CHO BLA complementation NOD2-RIPK2, CCF4 ratio; inhibition, % at 4.98 µM; 360,000 compounds, 0.38% hits; AID 624267; in the data active = inhibition above about 21%;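 note: 0% = vehicle only and 100% = reference blocker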
ABHD5 PLIN5 conf = ABHD5-PLIN5 interaction inhibition, confirmed; shares compounds with ABHD5 PLIN5 PPI; AID 651612; biochemical ABHD5-PLIN5 interaction, luminescence; 2,200 compounds, 67% hits; inhibition, % at 4 µM; in the data active = inhibition above about 23%;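 note: 0% = DMSO vehicle wells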
HNF4 counter = active in HNF4 split-luciferase counter-screen for ABHD5-PLIN5 inhibitors. 2,200 compounds, 77% hits. shares compounds with ABHD5 PLIN5 PPI. HNF4 dimerization, luminescence, biochemical. inhibition, % at 4 µM;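 active = mean inhibition across replicate wells exceeding the computed hit threshold, cut at about 13% in these data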;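 note: light from luciferase halves that rejoin when HNF4 fusion proteins dimerize; 0% = DMSO only wells and the 100% control is not given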
* marks the source's active call; other numbers are inactive results; nt = no result shown.

SMILES	B2AR ag	Granule exo inh	TLR4 MyD88 comp	ABHD5 PLIN5 PPI	TLR9-MyD88 inh	NOD2 RIPK2 PPI	ABHD5 PLIN5 conf	HNF4 counter
COc1cc(C(=O)/C=C/c2cccnc2)ccc1O	21.8	6.3	nt	24.2*	-6.6	0.2	60.8*	54.8*
COc1ccc(S(=O)(=O)N(C(C)=O)c2ccc3oc(=O)sc3c2)cc1	-0.6	-2.8	-8.5	28.7*	-9.4	-3.9	-54.9	16.4*
COCCC(=O)N1CCOCC1c1cc(C(=O)NCc2ccccc2)no1 (configuration not stated)	nt	-2.1	nt	-13.9	nt	-16.9	nt	nt
Cc1ccc(-c2nc3cnccn3c2Nc2ccccc2)o1	-12.3	-5.5	nt	24.9*	6.6	10.9	39.4*	84.0*
O=[N+]([O-])c1ccc(NN=Cc2cccc([N+](=O)[O-])c2)cc1	3.5	2.5	nt	-2.6	0.6	-6.2	nt	nt
CC1(C)C2CCC(CN=C(N)CSS(=O)(=O)O)C1C2 (configuration not stated)	nt	-7.5	nt	61.3*	-2.0	-9.7	78.0*	51.6*
O=C1C=C(O)CC(c2ccc(Cl)c(Cl)c2)C1 (configuration not stated)	0.8	1.1	3.7	1.4	10.1	-4.0	nt	nt
COc1ccc(S(=O)(=O)N2CCC(C(=O)N[C@@H](C)C(=O)NCc3ccco3)CC2)cc1	nt	2.6	nt	4.6	-6.0	-0.3	nt	nt
Cc1ccc(-c2onc3ccc(C(=O)O)cc23)cc1	3.6	-4.9	nt	5.5	-7.0	-0.4	nt	nt
O=C1C=CC(=Nc2ccc3c(c2)Cc2cc(F)ccc2-3)O1	8.7	-5.9	nt	28.5*	0.4	-4.9	33.4*	59.5*
Cc1ccc2nc(-c3ccco3)c(CC3CCCCC3)n2c1	nt	14.5	nt	35.0*	nt	-4.6	17.0	21.7*
O=C(/C=C/c1cccs1)c1cc(Br)ccc1OC(=O)N1CCOCC1	-9.0	17.0	2.2	25.4*	0.2	1.5	57.0*	39.6*
CC(=O)Nc1ccc(C2=NNC(=Nc3ccc(S(=O)(=O)N4CCOCC4)cc3)SC2)cc1	3.2	-3.9	nt	75.5*	-4.0	-2.6	59.4*	79.2*
N#C/C(C(=O)NCc1ccco1)=C1/SC(Cc2ccc(Cl)cc2)C(=O)N1c1ccccc1 (configuration not stated)	1.5	9.5	1.4	8.8	-4.9	-4.8	nt	nt
Cc1ccc2nc(-c3ccc(NC(=O)CN4CCN(C(=O)c5ccco5)CC4)cc3)sc2c1	8.8	16.6	-8.5	27.3*	6.9	5.7	20.4	6.6
COC(=O)C(C#N)(CCC(=O)c1ccccc1)CCC(=O)c1ccccc1	nt	6.5	nt	8.0	nt	2.1	nt	nt
Cc1oc(-c2ccc(Cl)cc2)cc1-c1nn2c(-c3ccoc3C)nnc2s1	10.9	-1.4	-2.4	24.4*	0.2	-16.9	12.8	17.3*
N#C/C(=C\c1cn(Cc2ccccc2)c2ccccc12)C(=O)NCc1ccco1	-17.3	5.1	2.4	7.0	-5.1	-1.9	nt	nt
O=[N+]([O-])c1ccc(N2CCc3ccccc3C2)nc1	8.2	9.1	nt	33.5*	5.0	-11.4	16.3	20.4*
C=C1C(=O)O[C@@H]2[C@H]3O[C@]3(C)CC/C=C(\C)CC[C@@H]12	5.7	16.4	nt	5.2	2.7	-0.3	nt	nt
CCN1C(=O)/C(=C\C(=O)c2cccs2)c2cc(Br)ccc21	2.8	46.7	5.9	6.4	10.7	-2.6	nt	nt
O=C(NC(c1ccc(Cl)cc1)c1cnccn1)C1CCN(CCCc2ccccc2)CC1 (configuration not stated)	nt	-6.3	nt	4.4	nt	-3.3	nt	nt
Cn1c(=O)[nH]c(=O)c2c1nc(Br)n2Cc1ccccc1Cl	-1.6	-1.2	9.3	-5.4	-0.9	4.0	nt	nt
Cc1cccc(NC(=O)CSc2nnc(-c3ccco3)c(-c3ccco3)n2)c1	-11.0	0.1	-0.9	25.7*	9.5	-1.8	90.3*	66.8*
Cc1nc(NC(=O)/C=C/c2ccccc2)n[nH]1	13.9	0.9	-16.9	24.6*	1.5	4.8	42.1*	37.9*
SMILES	B2AR ag	Granule exo inh	TLR4 MyD88 comp	ABHD5 PLIN5 PPI	TLR9-MyD88 inh	NOD2 RIPK2 PPI	ABHD5 PLIN5 conf	HNF4 counter
CCC(=O)N(CCC(c1ccc(C)cc1)c1ccco1)Cc1ccco1 (configuration not stated)	12.8	2.6	nt	25.5*	2.5	-6.3	16.8	12.3
NC(=O)C1CC2(C1)CC(C(N)=O)C2 (configuration not stated)	nt	-3.3	nt	3.6	nt	18.5	nt	nt
CNc1ccc(Br)cc(C(=O)/C=C/c2cc(OC)ccc2OC)c1=O	9.7	1.7	4.4	25.7*	8.6	6.1	62.5*	57.5*
CCC/C=C/c1ccc(CN2C(C(C)C)C(=O)N(Cc3cn(CCC4OCCO4)nn3)CCS2(=O)=O)cc1 (configuration not stated)	nt	-1.8	nt	5.6	-4.1	7.0	nt	nt
O=C1/C(=C\c2ccco2)NC(=S)N1c1ccccc1	-11.1	24.0	14.1	25.0*	-10.3	-14.0	30.0*	44.4*
COc1ccc(OC)c(C(=O)/C=C/c2cccnc2)c1	3.8	-3.1	nt	38.5*	5.2	2.4	61.1*	63.1*
O=C1COc2ccc(C(=O)/C=C/c3ccccc3)cc2N1	2.5	-3.4	9.6	47.4*	2.8	11.2	76.9*	62.2*
CSc1ccc(Cl)c(C(=O)NCc2ccco2)c1	9.3	2.6	-9.8	8.7	-7.5	1.5	nt	nt
CCN(c1ccccc1)S(=O)(=O)c1cc(C(=O)NCC(c2ccco2)N2CCCCC2)ccc1C (configuration not stated)	-5.1	-0.1	nt	10.1	-8.8	-3.5	nt	nt
CN(C)CC(O)COc1cccc(OCC(O)CN(C)C)c1 (configuration not stated)	-4.2	-1.1	-4.9	-4.6	-3.0	1.5	nt	nt
Nc1nc(N2CCN(C/C=C/c3ccccc3)CC2)nc2ccccc12	-7.5	-1.0	1.1	27.8*	-3.5	-3.0	31.4*	6.6
CCOC(=O)C1C(C(=O)OCC)C(C)(C)C1N(C)C (configuration not stated)	nt	-5.8	nt	1.4	5.2	-5.8	nt	nt
Cc1ccccc1CN1C[C@H]2CON(C)[C@H]2C[C@H]1c1cccc(Br)c1	nt	3.1	nt	-17.4	0.5	7.6	nt	nt
CC(C)N1CCc2c(sc(NC(=O)c3nc4ccccc4s3)c2C(N)=O)C1	-181.1	13.3	3.2	0.3	-17.2	-6.2	nt	nt
O=C(c1ccc(N2C(=O)c3ccccc3C2=O)cc1)N1CCN(S(=O)(=O)c2ccccc2F)CC1	nt	8.3	nt	-2.8	0.4	-11.9	nt	nt
